Assay outcomes from PubChem.
Shown are actives, neighbours in structure and some others; about 3.3% of the full set was active somewhere.
UBC13 inh = UBC13 polyubiquitin chain formation inhibitors, primary screen, biochemical, TR-FRET, uHTS; Ubiquitin-conjugating enzyme E2 N (Homo sapiens), P61088; inhibition, % at 20 µM; 0.47% of 330,000 active; AID 485273, 2010; in the data active = inhibition above about 45%, passing the limit was not always enough
Target sequence (P61088 whole entry, looked up): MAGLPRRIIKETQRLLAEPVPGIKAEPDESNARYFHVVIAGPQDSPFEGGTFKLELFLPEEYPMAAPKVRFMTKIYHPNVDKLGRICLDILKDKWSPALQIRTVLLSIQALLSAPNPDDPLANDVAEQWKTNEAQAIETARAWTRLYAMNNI
sPLA2-III inh = human group III sPLA2 inhibitors, primary screen, biochemical, QFRET, BODIPY PC-A2 liposome substrate; QFRET BODIPY PC-A2 liposome hydrolysis, fluorescence; Group 3 secretory phospholipase A2 (Homo sapiens), Q9NZ20; 0.56% of 370,000 active; inhibition, % at 12.2 µM;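 active = inhibition above mean plus 3 SD of compounds lying within the high and low control bounds, cut at about 19% in these data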
Target sequence (Q9NZ20 whole entry, looked up): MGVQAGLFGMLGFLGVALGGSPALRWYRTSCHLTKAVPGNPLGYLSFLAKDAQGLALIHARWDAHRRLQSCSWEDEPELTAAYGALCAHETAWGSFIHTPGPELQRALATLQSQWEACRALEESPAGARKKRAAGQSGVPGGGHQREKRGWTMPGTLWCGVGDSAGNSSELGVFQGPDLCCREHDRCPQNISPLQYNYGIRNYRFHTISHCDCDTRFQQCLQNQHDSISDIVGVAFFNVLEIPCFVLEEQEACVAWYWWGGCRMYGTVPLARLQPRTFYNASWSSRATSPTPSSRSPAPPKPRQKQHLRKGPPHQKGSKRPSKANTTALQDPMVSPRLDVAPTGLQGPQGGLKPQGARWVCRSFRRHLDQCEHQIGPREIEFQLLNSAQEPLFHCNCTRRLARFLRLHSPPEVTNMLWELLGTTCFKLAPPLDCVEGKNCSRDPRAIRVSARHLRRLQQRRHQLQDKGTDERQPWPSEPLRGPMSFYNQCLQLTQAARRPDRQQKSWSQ
SUMO HTRF inh = inhibitors of in vitro SUMOylation cascade, primary screen, biochemical, HTRF, uHTS; SUMO-conjugating enzyme UBC9 (Homo sapiens), P63279; HTRF SUMOylation assay, SAE1/SAE2 + UBC9; 0.36% of 290,000 active; AID 2006, 2009; inhibition, % at 35 µM; in the data active = inhibition above about 50%, passing the limit was not always enough
GRIN3A LBD mod = binders of NR3A ligand-binding domain, primary screen, biophysical, differential scanning fluorimetry, uHTS. Glutamate receptor ionotropic, NMDA 3A (GRIN3A) ligand-binding domain. NR3A LBD differential scanning fluorimetry, Tm shift; 0% = protein alone, 100% = glycine-bound protein. Tm shift relative to glycine control, % at 25 µM. 2.5% of 340,000 active. AID 1259313, 2017;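 active = melting temperature shift of at least 10% of the positive control shift, at one fixed dose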
Of the large screens only hits and unclear results are named; the others gave an inactive call.

O=C(Nc1ccc2[nH]c(=S)sc2c1)Nc1ccccc1F	GRIN3A LBD mod 29
Cc1ccc(C(=O)NNC(=O)C2CCN(C(=O)OC(C)(C)C)CC2)cc1	GRIN3A LBD mod 30.1
Cc1cc([N+](=O)[O-])nn1CC(=O)Nc1sc2c(c1C(N)=O)CCCC2	none
Cc1ccc(NC(=O)Nc2ncccc2C)cc1	none
Brc1cccc(Cn2ccc3ccc(-c4ccc5ccn(Cc6cccc(Br)c6)c5c4)cc32)c1	none (no result: UBC13 inh, SUMO HTRF inh, GRIN3A LBD mod)
Cc1nc(C)c(-c2csc(Nc3cccc(O)c3)n2)s1	GRIN3A LBD mod 20.1
O=C(Nc1cccc([N+](=O)[O-])c1)Nc1ccc2c(c1)OCCO2	GRIN3A LBD mod 29
COCCn1c(=NC(=O)c2cc(-c3cccs3)nc3ccccc23)sc2cc(S(N)(=O)=O)ccc21	GRIN3A LBD mod 28
C[C@@H]1NC(=O)[C@H]2C[C@@]3(c4ccccc4)c4ccccc4N[C@H]3N2C1=O	none (no result: UBC13 inh, SUMO HTRF inh, GRIN3A LBD mod)
COc1ccc(/C=N/NC(=S)Nc2ccccc2)cc1COc1ccc(Br)cc1	GRIN3A LBD mod 11
O=C(Nc1ccc(S(=O)(=O)NCc2ccccc2)cc1)Nc1ccc2c(c1)OCO2	GRIN3A LBD mod 36 (no result: sPLA2-III inh)
C=CCN(CC#CC(=C)C)Cc1ccccc1	none (no result: UBC13 inh, SUMO HTRF inh, GRIN3A LBD mod)
CN1[C@H](Cc2ccccc2)COc2cc(N3CCCC3)ccc2S1(=O)=O	none (no result: UBC13 inh, SUMO HTRF inh, GRIN3A LBD mod)
O=C(Nc1cccc(Cl)c1)OCCOC(=O)Nc1cccc(Cl)c1	GRIN3A LBD mod 28.7 (no result: UBC13 inh, SUMO HTRF inh)
Cc1ccc(NC(=O)Nc2nnc(-c3ccncc3)s2)cc1C	SUMO HTRF inh 73
Cc1ccccc1CN(C)CC(=O)Nc1ccccc1Oc1ccccc1	GRIN3A LBD mod 14
C=CCN1[C@@H](C)COc2cccc(F)c2S1(=O)=O	none (no result: UBC13 inh, SUMO HTRF inh, GRIN3A LBD mod)
COc1cc(C(=O)NNC(=O)C2CC2)cc(OC)c1OC	GRIN3A LBD mod 15
O=C1NC(c2ccccc2)(C(F)(F)F)C(=O)N1Cc1cccnc1 (configuration not stated)	GRIN3A LBD mod 20
O=C1NC(NS(=O)(=O)c2ccccc2)(C(F)(F)F)C(=O)N1c1ccc(F)cc1 (configuration not stated)	GRIN3A LBD mod 16.1
CN(C)S(=O)(=O)N1CCN(C(=O)c2cccc(Br)c2)CC1	GRIN3A LBD mod 11
COc1cccc(C2c3c(oc4ccccc4c3=O)C(=O)N2c2ccccn2)c1 (configuration not stated)	sPLA2-III inh 20
Cc1nc(Nc2ccccc2Cl)sc1C(=O)Nc1ccccc1	none
CCN(CC)c1ccc(S(=O)(=O)Nc2cc(Cl)ccc2Cl)cc1NC(=S)NC(=O)C1CCCC1	GRIN3A LBD mod 14
COc1ccc(-c2oc(=O)c3cc(OC)c(OC)cc3c2C#CCCCO)cc1	none (no result: SUMO HTRF inh)
CCCC1CCC2(CC1)CCC2OC(=S)Nc1ccccc1Cl (configuration not stated)	none (no result: UBC13 inh, SUMO HTRF inh, GRIN3A LBD mod)
CCOC(=O)c1cnc2ccc(C)cc2c1Sc1ccc(F)cc1	GRIN3A LBD mod 18.7
COc1ccccc1NC(=O)c1c([N+](=O)[O-])cnn1C	none
COc1ccc2cc3c(N)nn(C(=O)c4ccc(Cl)c([N+](=O)[O-])c4)c3nc2c1	GRIN3A LBD mod 22.0
O=C(O)C(C(O)c1ccccc1)[n+]1ccccc1 (configuration not stated)	none (no result: SUMO HTRF inh)
O=C(NCc1ccncc1)c1ccc(Cl)c(S(=O)(=O)N2CCOCC2)c1	GRIN3A LBD mod 321.5
O=C(/C=C/c1cccc([N+](=O)[O-])c1)Nc1ccc(NC(=O)c2cccs2)cc1	GRIN3A LBD mod 25
O=C(Nc1ccc(S(=O)(=O)N2CCOCC2)cc1)c1ccc(Cl)s1	GRIN3A LBD mod 35
Nc1ccc(S(=O)(=O)NC2(C(F)(F)F)NC(=O)N(c3ccc(F)cc3)C2=O)cc1 (configuration not stated)	none
Cc1onc(-c2c(F)cccc2Cl)c1C(=O)Nc1cc(S(=O)(=O)N2CCCCC2)ccc1O	GRIN3A LBD mod 16.2 (no result: UBC13 inh, SUMO HTRF inh)
Cn1c(N/N=C/c2c[nH]c3ccccc23)nc2ccccc21	GRIN3A LBD mod 18.8
Nc1c(C(=O)Nc2ccc(F)cc2)sc2nc(-c3ccco3)ccc12	SUMO HTRF inh 74.5
CCCC(=O)N1CCC(C(=O)NC2CCCc3ccccc32)CC1 (configuration not stated)	none (no result: UBC13 inh, SUMO HTRF inh, GRIN3A LBD mod)
O=C(NCCCc1ccccc1)[C@H](CO)NC1(C(=O)NCCc2c[nH]c3ccccc23)CCCCC1	none (no result: UBC13 inh, SUMO HTRF inh, GRIN3A LBD mod)
CCOC(=O)c1c(NC(=O)CNC2CCCCC2)sc(C)c1C	GRIN3A LBD mod 13
O=c1c(-c2ccccc2)coc2c(CN3CCCC3)c(O)ccc12	SUMO HTRF inh 50
CCCCCCCCN1C(=O)[C@@H](CC(=O)N2CCN(C(=O)C3CC3)CC2)C[C@@]2(C(=O)OC)C1=C[C@H](C(C)C)O[C@@H]2C1CC1	none (no result: UBC13 inh, SUMO HTRF inh, GRIN3A LBD mod)
Cc1cccc(CCNC(=O)Cn2nc(-c3ccccc3)ccc2=O)c1	none (no result: UBC13 inh, SUMO HTRF inh, GRIN3A LBD mod)
CCOc1ccc(Br)cc1S(=O)(=O)Nc1ccc(C(=O)Nc2ccccc2OC)cc1	GRIN3A LBD mod 16
Cc1ccc(Cn2cc(CN3[C@H](c4ccccc4)COc4cc(Br)ccc4S3(=O)=O)nn2)cc1	none (no result: UBC13 inh, SUMO HTRF inh, GRIN3A LBD mod)
O=S(=O)(Nc1nc2ccccc2nc1N1CCc2ccccc2C1)c1ccc(Br)cc1	GRIN3A LBD mod 10 (no result: UBC13 inh)
COc1ccc(C(=O)Nc2ccc(S(=O)(=O)N3CCOCC3)cc2)cc1	GRIN3A LBD mod 27 (no result: SUMO HTRF inh)
C=CCn1c(=NC(=O)c2cc(-c3cccs3)nc3ccccc23)sc2cc(S(N)(=O)=O)ccc21	GRIN3A LBD mod 28
Cc1ccc2nc(N(CCN(C)C)C(=O)c3ccc4ccccc4c3)sc2c1	GRIN3A LBD mod 12 (no result: sPLA2-III inh)
O=S1(=O)c2ccc(N3CC[C@H](O)C3)cc2O[C@@H]2CCN1C2	none (no result: UBC13 inh, SUMO HTRF inh, GRIN3A LBD mod)
CC(C)(C)c1ccc(COC(=O)Nc2ccc(F)cc2)cc1	none
Cc1ccc2c(c1)C1CS(=O)(=O)N(Cc3ccccc3)CN1C2 (configuration not stated)	none (no result: UBC13 inh, SUMO HTRF inh, GRIN3A LBD mod)
Brc1ccc(-c2nn3c(-c4ccccc4)nnc3s2)o1	none (no result: UBC13 inh, SUMO HTRF inh, GRIN3A LBD mod)
CCCC[C@H]1C2CC(OC(=O)Nc3ccccc3OC)C(C2)[C@H]2CCCCN21 (some centres not stated)	none (no result: UBC13 inh, SUMO HTRF inh, GRIN3A LBD mod)
COc1cc(NC(=S)NC(=O)c2ccco2)ccc1NC(=O)C(C)C	none
Cn1c(=Nc2ccc(N3CCOCC3)cc2)ccc2ccccc21	none
Oc1ccccc1/C=N/Nc1ccccc1	GRIN3A LBD mod 13
O=C(NNC(=S)NC(=O)c1ccccc1)c1cccnc1	none
CCN(Cc1cn(Cc2ccccc2)nn1)S(=O)(=O)c1ccccc1Br	none (no result: UBC13 inh, SUMO HTRF inh, GRIN3A LBD mod)
CC1CCC2(CC1)CCC2NCc1ccc(Cl)cc1 (configuration not stated)	none (no result: UBC13 inh, SUMO HTRF inh, GRIN3A LBD mod)
